# In PubChem BioAssay (NCATS):
# Active and inactive are the calls of the source. Calls come from the whole dose curve; as a rule, active = well fitted curve in the direction sought with a large enough effect; inconclusive = small, poorly fitted or top-dose-only effect, or effect the other way, or another doubt; inactive = no such curve, though single readings can be large or run the other way.
# Assay: qHTS of Nrf2 Activators: LOPAC Validation (AID 624149)
# Conditions: Nrf2/ARE reporter cell assay; series mostly up to 46.1 µM
# How it was run: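 Following overnight seeding in 5% FBS OPTI-MEM, AREc32_Fluc cells receive compounds for a 24 hr incubation at 37 deg C with 5% CO2. Steady-Glo is added, and after 30 min at RT luminescence is recorded.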
row,Compound,outcome
1,O=c1c(O)c(-c2ccc(O)cc2O)oc2cc(O)cc(O)c12,inactive
2,O=c1cc(N2CCOCC2)oc2c(-c3ccccc3)cccc12,inactive
3,O=C1c2c(O)cc(O)cc2OC(c2ccc(O)c(O)c2)C1O (stereo not drawn),inactive
4,CC1(C)C(=O)N(CCN2CCC(C(=O)c3ccc(F)cc3)CC2)c2ccccc21,inactive
5,CC(=O)N1CCN(c2ccc(OC[C@H]3CO[C@](Cn4ccnc4)(c4ccc(Cl)cc4Cl)O3)cc2)CC1,inactive
6,CN(C)CCCC1(c2ccc(F)cc2)OCc2cc(C#N)ccc21 (stereo not drawn),inactive
7,Nc1ccn([C@@H]2O[C@H](CO)[C@@H](O)C2O)c(=O)n1 (stereo partly drawn),inactive
8,COc1cc2nc(N3CCN(C(=O)C4CCCO4)CC3)nc(N)c2cc1OC (stereo not drawn),inactive
9,Cc1cc(O)c2c(c1)C(=O)c1cc(O)cc(O)c1C2=O,inactive
10,NC(=NCc1ccccc1)NC(=O)c1nc(Cl)c(N)nc1N,inactive
11,CC(C)c1ccc2c(c1)c(SC(C)(C)C)c(CC(C)(C)C(=O)O)n2Cc1ccc(Cl)cc1,inactive
12,Cc1c(OCC(F)(F)F)ccnc1CS(=O)c1nc2ccccc2[nH]1 (stereo not drawn),inactive
13,CCOC(=O)C(C)Oc1cccc2c(=O)n(CC(=O)Nc3ccc4c(c3)OCCO4)ccc12 (stereo not drawn),inactive
14,Nc1nc(OCc2ccccc2)c2[nH]cnc2n1,inactive
15,OC(CN1CCN(c2cccc(Cl)c2)CC1)C(c1ccccc1)c1ccccc1 (stereo not drawn),inactive
16,COc1ccc2cc([C@H](C)C(=O)O)ccc2c1,inactive
17,COc1cc2c(cc1OC)C1CC(=O)C(CC(C)C)CN1CC2 (stereo not drawn),inactive

row,Compound,outcome
1,Oc1ccc(-c2nc(-c3ccc(F)cc3)c(-c3ccncc3)[nH]2)cc1,inactive
2,O=c1c(O)c(-c2cc(O)c(O)c(O)c2)oc2cc(O)cc(O)c12,inactive
3,NCCCCNCCCN,inactive
4,COc1ccccc1N1CCN(CCN(C(=O)C2CCCCC2)c2ccccn2)CC1,inactive
5,CC(=O)O[C@H]1C(=O)[C@@]2(C)C([C@H](OC(=O)c3ccccc3)[C@]3(O)C[C@H](OC(=O)[C@H](O)[C@@H](NC(=O)c4ccccc4)c4ccccc4)C(C)=C1C3(C)C)[C@]1(OC(C)=O)CO[C@@H]1C[C@@H]2O (stereo partly drawn),inactive
6,O=c1ccc2ccc(O)c(O)c2o1,inactive
7,O=C1c2ccccc2-c2n[nH]c3cccc1c23,inactive
8,NNc1nncc2ccccc12,inactive
9,C[C@H](Cc1ccc(O)c(O)c1)[C@@H](C)Cc1ccc(O)c(O)c1,inactive
10,O=C(CCc1ccc(O)cc1)c1c(O)cc(O)cc1O,inactive
11,Nc1nc(N)c(N=O)c(OCC2CCCCC2)n1,inactive
12,O=C(O)c1cccnc1Nc1cccc(C(F)(F)F)c1,inactive
13,O=C1NC(=O)C(c2ccccc2[N+](=O)[O-])=C1Nc1ccc(O)c(Cl)c1,inactive
14,O=C(c1ccccc1)c1ccc2n1CCC2C(=O)O (stereo not drawn),inactive
15,CC1(C)NC(=O)N(c2ccc([N+](=O)[O-])c(C(F)(F)F)c2)C1=O,inactive
16,Oc1ccc2ccccc2c1SSc1c(O)ccc2ccccc12,inactive
